Activity calls are given as the source filed them.
Assays:
[1] = anti-His antibody binders, primary screen, artefact control for SMM control protein annotation, biochemical, small-molecule microarray, 635 nm fluorescence (AID 1128); settings: anti-His Alexa647 antibody binding, higher = more signal;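 also: score merges feature fluorescence with signal-to-noise for each printed compound spot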
[2] = tested on: Human papillomavirus type 1a E7 protein (residues 1-88); experiment: HPV1a E7 small-molecule binders, primary screen, biochemical, small-molecule microarray, residues 1-88, 635 nm (AID 1129); settings: small-molecule microarray binding, fluorescence 635 nm; higher = more signal
[3] = target: Focal adhesion kinase 1 (Homo sapiens) (UniProt Q05397); experiment: small-molecule microarray binders of FAK, primary screen, biochemical, 635/667 nm fluorescence, BSA, DTT (AID 1130); settings: PTK2 binding, 635 nm fluorescence, higher = more signal;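 also: composite of spot emission at 667 nm and signal to noise over triplicate slides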
Focal adhesion kinase 1 (Homo sapiens), sequence (Q05397 whole entry, looked up): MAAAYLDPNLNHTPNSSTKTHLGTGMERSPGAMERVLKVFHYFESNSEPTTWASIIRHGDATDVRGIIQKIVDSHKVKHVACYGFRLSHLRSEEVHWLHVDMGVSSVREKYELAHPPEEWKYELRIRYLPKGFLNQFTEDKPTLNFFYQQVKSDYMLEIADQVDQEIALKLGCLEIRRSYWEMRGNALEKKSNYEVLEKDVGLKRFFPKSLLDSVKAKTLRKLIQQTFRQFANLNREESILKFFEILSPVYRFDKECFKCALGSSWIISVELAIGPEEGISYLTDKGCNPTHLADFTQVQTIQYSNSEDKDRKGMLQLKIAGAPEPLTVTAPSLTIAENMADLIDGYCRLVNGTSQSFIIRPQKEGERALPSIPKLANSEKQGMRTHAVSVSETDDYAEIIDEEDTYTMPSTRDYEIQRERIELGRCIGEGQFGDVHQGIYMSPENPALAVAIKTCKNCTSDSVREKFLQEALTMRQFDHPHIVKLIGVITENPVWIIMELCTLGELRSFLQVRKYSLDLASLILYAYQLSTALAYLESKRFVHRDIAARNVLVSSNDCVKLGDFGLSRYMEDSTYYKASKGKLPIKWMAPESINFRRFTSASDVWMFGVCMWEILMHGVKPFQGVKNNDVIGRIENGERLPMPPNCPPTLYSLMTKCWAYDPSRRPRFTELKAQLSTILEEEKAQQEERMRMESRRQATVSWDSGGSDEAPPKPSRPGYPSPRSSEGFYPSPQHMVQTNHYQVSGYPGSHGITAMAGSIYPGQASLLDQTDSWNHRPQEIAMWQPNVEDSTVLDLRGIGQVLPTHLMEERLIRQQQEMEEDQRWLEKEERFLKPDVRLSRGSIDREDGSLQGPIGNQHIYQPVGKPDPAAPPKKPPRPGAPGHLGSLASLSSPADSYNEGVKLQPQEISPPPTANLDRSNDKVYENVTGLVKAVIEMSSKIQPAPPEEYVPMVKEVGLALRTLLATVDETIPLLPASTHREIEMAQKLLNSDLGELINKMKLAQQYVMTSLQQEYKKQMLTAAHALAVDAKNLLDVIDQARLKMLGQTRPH

[4] = tested on: Fibrinogen (Alexa647-labelled); experiment: fibrinogen binders on compound microarrays, profiling panel, artefact control for SMM control-protein annotation, biochemical, small-molecule microarray, 635/667 nm fluorescence (AID 1131); settings: fibrinogen-A647 binding fluorescence, higher = more signal;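 also: z-score merges 667 nm fluorescence with per-spot signal-to-noise over triplicate slides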
[5] = target: Follistatin (Homo sapiens) (UniProt P19883); experiment: follistatin binders on small-molecule microarrays, primary screen, biochemical, small-molecule microarray, 635/667 nm fluorescence (AID 1132); settings: FST binding, 635 nm fluorescence, higher = more signal
Follistatin (Homo sapiens), sequence (P19883 whole entry, looked up): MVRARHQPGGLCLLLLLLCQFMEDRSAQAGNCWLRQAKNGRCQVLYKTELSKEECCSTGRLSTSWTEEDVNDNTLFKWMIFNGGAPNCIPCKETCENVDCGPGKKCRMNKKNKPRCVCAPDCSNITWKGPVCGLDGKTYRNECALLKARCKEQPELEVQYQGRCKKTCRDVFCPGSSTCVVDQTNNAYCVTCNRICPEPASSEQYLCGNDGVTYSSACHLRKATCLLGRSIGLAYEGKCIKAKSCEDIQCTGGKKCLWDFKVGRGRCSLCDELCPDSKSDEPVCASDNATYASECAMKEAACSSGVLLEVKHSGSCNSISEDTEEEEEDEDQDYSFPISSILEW

[6] = target: Fibroblast growth factor 2 (Homo sapiens) (UniProt P09038); experiment: FGF2 binders on small-molecule microarrays, primary screen, biochemical, small-molecule microarray, 635/667 nm fluorescence (AID 1133); settings: small-molecule microarray binding, FGF2, fluorescence 635/667; higher = more signal
Fibroblast growth factor 2 (Homo sapiens), sequence (P09038 whole entry, looked up): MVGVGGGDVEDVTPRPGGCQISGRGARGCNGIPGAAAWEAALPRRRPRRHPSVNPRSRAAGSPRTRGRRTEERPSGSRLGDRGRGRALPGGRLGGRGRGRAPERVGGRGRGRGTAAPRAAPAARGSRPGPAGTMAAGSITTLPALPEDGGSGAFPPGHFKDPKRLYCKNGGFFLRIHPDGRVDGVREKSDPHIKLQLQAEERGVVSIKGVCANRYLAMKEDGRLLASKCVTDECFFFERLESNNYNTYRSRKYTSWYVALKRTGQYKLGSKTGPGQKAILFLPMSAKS

[7] = mitochondrial membrane potential change in A549 cells, profiling panel, cell-based, JC-1 fluorescence, basal, 24 h, 100 nL (AID 1138); settings: higher = more signal;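 also: A549 lung adenocarcinoma cells under basal conditions with no added stimulus; test concentration not given here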
[8] = tested on: Lefty1; experiment: Lefty1 binders on small-molecule microarrays, primary screen, biochemical, small-molecule microarray, 635/667 nm fluorescence (AID 1139); settings: small-molecule microarray binding, fluorescence 635/667; higher = more signal
[9] = tested on: wheat germ agglutinin (Triticum aestivum), Alexa647-labelled; experiment: wheat germ agglutinin binders on compound microarrays, profiling panel, artefact control for SMM control-protein annotation, biochemical, small-molecule microarray, 635/667 nm fluorescence (AID 1140); settings: WGA-A647 binding, 635 nm fluorescence, higher = more signal;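 also: score merges 667 nm feature emission with signal to noise over triplicate slides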
[10] = target: Luciferin 4-monooxygenase (Photinus pyralis) (UniProt P08659); experiment: firefly luciferase enzyme inhibitors, primary screen, biochemical, luminescence, purified enzyme, 2006 set (AID 1141); settings: SteadyGlo luminescence, 30 min, higher = more signal, called active from +8 up or from −8 down;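 also: cell-free assay with purified firefly luciferase at 100 ng per well in PBS; test concentration not given here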
Luciferin 4-monooxygenase (Photinus pyralis), sequence (P08659 whole entry, looked up): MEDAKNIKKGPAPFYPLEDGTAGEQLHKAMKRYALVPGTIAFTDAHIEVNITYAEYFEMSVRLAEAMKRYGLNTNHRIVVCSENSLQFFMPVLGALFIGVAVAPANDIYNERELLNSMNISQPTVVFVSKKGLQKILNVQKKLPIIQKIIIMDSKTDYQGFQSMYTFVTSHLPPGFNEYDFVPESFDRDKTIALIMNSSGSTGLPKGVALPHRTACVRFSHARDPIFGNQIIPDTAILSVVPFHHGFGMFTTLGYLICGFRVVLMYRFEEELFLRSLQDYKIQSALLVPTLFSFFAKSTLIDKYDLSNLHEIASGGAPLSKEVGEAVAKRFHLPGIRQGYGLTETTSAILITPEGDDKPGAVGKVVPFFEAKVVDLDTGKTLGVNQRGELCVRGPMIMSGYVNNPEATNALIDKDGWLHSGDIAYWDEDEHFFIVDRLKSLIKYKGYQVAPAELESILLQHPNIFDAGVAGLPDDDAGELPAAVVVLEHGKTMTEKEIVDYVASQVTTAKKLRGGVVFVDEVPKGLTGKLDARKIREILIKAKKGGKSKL

Structure (SMILES)	composite z-score [1]	composite z-score [2]	composite z-score [3]	composite z-score [4]	composite z-score [5]	composite z-score [6]	z-score [7]	composite z-score [8]	composite z-score [9]	z-score [10]
COC(=O)C(CC#Cc1ccc2c(c1)[C@]1(C(=O)N2)[C@H](C(=O)Nc2nc3ccccc3s2)[C@H]2C(=O)O[C@H](c3ccccc3)[C@H](c3ccccc3)N2[C@@H]1c1ccc(OCCO)cc1)C(=O)OC	1.94	1.1	0.539	0.978	1.45	1.39	-1.94	1.27	1.07	-4.66 (inactive)
C[C@]1(C(=O)O)c2ccccc2C(=O)N(Cc2ccc(OC(F)(F)F)cc2)[C@H]1c1ccc(CO)cc1	1.1	0.409	0.609	0.0748	-0.156	-0.381	0.447	-0.685	0.596	0.0795 (inactive)
NCCCCCNC(=O)[C@@H]1C[C@@H]2C(=O)N3CCC[C@H]3C(=O)N2[C@@H]1c1ccc(O)cc1	0.509	1.18	0.139	0.788	1.17	0.428	0.375	1.08	0.955	-0.444 (inactive)
CCOC(=O)C[C@H]1[C@H](OC(=O)c2ccccc2-c2ccccc2)[C@@H](NC(=O)c2ccc3ccccc3n2)c2cc(OCCCO)ccc2N1C(=O)c1ccccc1	-0.0974	0.378	0.185	0.322	0.782	0.16	0.628	0.634	0.857	0.272 (inactive)
CCOC(=O)C1=C[C@@H](C(C)(C)C)N(S(=O)(=O)c2ccc(C)cc2)[C@H]1c1cccc(Cl)c1	1.07	1.22	2.77	0.862	0.677	0.556	2.42	1.26	1.01	1.24 (inactive)
CC(=O)N1CC(C(O)C2C=CC3C(=O)NC(=O)C3N2Nc2ccc(Cl)cc2Cl)c2ccccc21 (stereo not given)	0.285	1.15	-0.416	0.439	0.772	-0.0113	0.125	-0.216	1.14	-1.4 (inactive)
[N-]=[N+]=Nc1ccccc1[C@@H]1OC(c2ccc(OCCCO)cc2)=N[C@]1(Cc1ccccc1)C(=O)NCc1ccccc1	1.27	1.17	0.763	0.798	0.852	0.409	-1.63	0.491	1.36	-5.74 (inactive)
NC(=O)NCC#Cc1ccc2c(c1)[C@]1(C(=O)N2)[C@H](C(=O)N2CCN(c3ncccn3)CC2)[C@H]2C(=O)O[C@H](c3ccccc3)[C@H](c3ccccc3)N2[C@@H]1c1ccc(OCCO)cc1	0.0543	0.805	0.0827	0.717	1.33	0.517	-1.18	0.406	0.276	-0.437 (inactive)
COc1ccc([Si](C)(C)[C@H]2[C@H](CC(=O)N3CCC[C@H]3CO)O[C@@]3(C(=O)N(Cc4ccc(N5CCC5=O)cc4)c4ccccc43)[C@@H]2C)cc1	1.54	1.19	0.559	0.898	1.35	1.73	1.51	1.56	0.211	-0.509 (inactive)
COCCOC(=O)N1C(=O)[C@@]2(c3cc(C#Cc4ccc(OC)cc4)ccc31)[C@H](C(=O)NC[C@H](O)c1ccccc1)[C@H]1C(=O)O[C@H](c3ccccc3)[C@H](c3ccccc3)N1[C@@H]2c1ccc(OCCO)cc1	1.24	1.2	-0.103	0.801	1.29	1.01	-1.77	1.15	0.815	-0.459 (inactive)
C=C(C(=O)CC[C@@H](OC(=O)c1ccccc1-c1ccccc1C(=O)O)c1ccccc1OCCO)C(C)C	-0.186	1.23	0.183	0.532	1.46	1.77	-0.0391	1.58	0.109	-0.679 (inactive)
O=c1cccc(-c2ccc(F)cc2)o1	0.198	0.734	0.111	-0.191	0.456	0.898	-0.0822	0.571	0.62	1.73 (inactive)
COCC(=C=CC[C@@H](O)c1ccc(OCCO)cc1)CCO	0.656	0.529	0.17	-0.97	1.08	0.517	0.721	0.993	1.27	-0.776 (inactive)
CN(C)CCCCCCNC(=O)[C@@H]1C[C@@H]2C(=O)N[C@@H](CCCCN)C(=O)N2[C@@H]1c1ccc(O)cc1	2.6	1.33	3.73	0.957	1.54	1.6	-0.742	1.66	1.73	0.307 (inactive)
COC(=O)C1=CC(CCCO)=CC(C)N(Cc2cccc(OC(F)(F)F)c2)C=C1C(=O)OC (stereo not given)	0.178	0.702	0.955	-0.269	-0.278	-0.807	0.142	-0.0105	1.11	0.347 (inactive)
CC=CC(O)C1C=CC2C(=O)NC(=O)C2N1Nc1ccccn1 (stereo not given)	1.41	0.497	0.381	0.657	1.02	0.352	0.514	0.585	0.0489	-0.0429 (inactive)
Cc1cccc([C@H]2C[C@H]3C(Br)=C[C@@H]2C(=O)[C@]32CO2)c1	-0.255	-1.61	-0.181	-0.145	0.243	0.291	0.518	0.154	-0.278	-0.425 (inactive)

Structure (SMILES)	composite z-score [1]	composite z-score [2]	composite z-score [3]	composite z-score [4]	composite z-score [5]	composite z-score [6]	z-score [7]	composite z-score [8]	composite z-score [9]	z-score [10]
COCCCNC(=O)[C@@]1(c2ccc([N+](=O)[O-])cc2)CC(=O)N(C(C)C)[C@@H]1c1ccc(CO)cc1	-0.92	-0.085	0.756	-0.779	0.559	0.352	0.296	-0.0938	0.174	-0.985 (inactive)
C=CCC(OC(C)=O)[C@@H]1[C@@H](N(Cc2ccc(-c3ccccc3)cc2)C(=O)Cc2ccc(F)cc2)c2cc(OCCCO)ccc2N1C(=O)Cc1ccc2ccccc2c1 (stereo not given in full)	-0.631	-0.0842	0.318	-0.198	0.305	-0.0712	1.85	-0.0639	0.139	-1.2 (inactive)
Nc1cc(Br)ccc1C(=O)O	1.28	0.319	0.5	0.777	0.181	0.372	1.28	-0.0916	0.863	-1.1 (inactive)
O=C1C[C@@](C(=O)NCc2ccccc2)(c2ccc([N+](=O)[O-])cc2)[C@@H](c2ccc(CO)cc2I)N1CC12CC3CC(CC(C3)C1)C2	0.579	0.976	0.121	0.846	1.41	1.54	-1.36	1.52	1.07	1.34 (inactive)
[N-]=[N+]=NCc1ccccc1[C@@H]1OC(c2ccc(OCCCO)cc2)=N[C@]1(Cc1ccccc1)C(=O)NCCN1CCOCC1	1.16	1.18	0.533	0.514	1.31	0.41	2.27	-0.0059	0.721	-1.94 (inactive)
COc1cc(NN2C(C(O)c3cc(OC)c(OC)c(OC)c3)C=CC3C(=O)N(c4ccccc4)C(=O)C32)cc(OC)c1OC (stereo not given)	1.41	1.27	0.6	1.04	1.28	1.56	-0.609	0.133	0.848	-0.771 (inactive)
O=C(N1CCOCC1)[C@@]1(CCS(=O)(=O)c2ccccc2)N=C(c2ccc(OCCCO)cc2)O[C@H]1c1ccccc1	3.23	1.25	0.919	1	1.25	0.162	0.584	-0.415	1.29	-0.0763 (inactive)
CCOC(=O)C1=C[C@@H](C(C)(C)C)N(S(=O)(=O)c2ccc(C)cc2)[C@H]1c1ccccc1	0.761	1.16	0.329	0.706	1.11	0.136	2.21	0.523	1.09	0.756 (inactive)
C=C[C@@H](OC)[C@H](OC(=O)Nc1ccc(SC)cc1)c1ccc(OCCO)cc1	2.02	0.815	0.317	0.951	1.17	0.377	-1.48	0.545	0.653	-2.25 (inactive)
CC(C)(C)OC(=O)CC[C@]12N=C(c3ccc(OCCCO)cc3)O[C@H]1c1ccccc1N(Cc1ccccc1)C2=O	1.6	1.13	0.56	0.758	1.35	1.4	3.04	0.457	0.477	-2.2 (inactive)
CN1C(=O)C2C(C1=O)C1C=C(CCCO)C2C(c2cccs2)N1Cc1cc2c(cc1Br)OCO2 (stereo not given)	1.12	1.22	1.07	1.04	1.35	0.502	0.903	0.265	1.17	-1.48 (inactive)
COCCCNC(=O)[C@@]1(Sc2ccc(C)cc2)CC(=O)N(C(C)C)[C@@H]1c1ccc(CO)cc1I	-0.578	0.569	-0.0285	-0.491	-0.035	-0.335	-0.0858	-0.21	0.271	0.805 (inactive)
COC(=O)[C@@]1(Cc2ccc(OC)cc2)[C@H]2c3cc(C(=O)N4CCCC4)n(Cc4ccc(S(C)(=O)=O)cc4)c3C[C@H]2CN1C(=O)c1ccccc1	0.486	1.26	0.721	0.996	0.0078	-0.184	1.26	-0.0956	0.479	0.922 (inactive)
CN1C(=O)C2C=CC(C(O)c3ccc(F)cc3)N(NC(=O)OC(C)(C)C)C2C1=O (stereo not given)	0.322	0.878	0.22	0.81	0.344	-0.475	-0.946	0.0813	0.381	-0.507 (inactive)
C=C(C(=O)CC[C@H](OC(=O)c1ccccc1-c1ccccc1C(=O)O)c1ccccc1OCCO)C(C)C	-0.0781	0.909	0.0778	-0.115	0.991	1.24	0.743	1.01	0.423	-1.29 (inactive)
CC(C)CCC[C@@H](C)[C@H]1CC[C@@]2(C)C3=C(CC[C@]12C)[C@@]1(C)CC[C@H](OC(=O)c2ccccc2)C(C)(C)C1CC3 (stereo not given in full)	0.226	0.29	-0.0586	0.816	0.438	0.288	0.442	0.591	0.134	-0.0355 (inactive)

Source: PubChem BioAssay
